This passage reports Potency, activity change, negative = inhibition and activity, negative = inhibition results from PubChem BioAssay (NCATS).

A number with no mark means an inactive call. Inconclusive results are not listed. Active and inactive are the calls of the source. Unless noted, calls come from the whole dose curve; as a rule, active = well fitted curve in either direction with a large enough effect (not every such curve was filed as active); inconclusive = small, poorly fitted or top-dose-only effect, or another doubt; inactive = flat fitted curve, though single readings scatter. A value given as a limit tells only on which side of the number the result lay.

Test [1] concerns the target Lysosomal acid glucosylceramidase (Homo sapiens) (UniProt P04062). In words: Glucocerebrosidase-p2 (AID 348; in the data active = potency below about 10 µM; note: potency is the fitted concentration of half-maximal effect). Particulars: purified GBA, blue fluorogenic substrate, 40 min. The essentials:
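Compounds titrated from 0.6 nM upwards against 0.2 nM enzyme in pH 5.9 citric acid/KH2PO4, taurocholate, tween-20; blue fluorogenic substrate 80 uM, 40 min room temperature, stopped and read Ex 365/Em 440 for AC50.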

Test [2] can be described thus: AP1 Signaling Pathway (AID 357).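 Note: ME-180 reporter cells stimulated with EGF at its EC50 level; % is set by controls: 0 for no effect and ±100 for the full control effect.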 The settings on record: ME-180 AP-1-bla reporter, EGF-induced, beta-lactamase ratio, 5 h; at 7.69 µM (top of the series) unless noted. The essentials:
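First, ME-180 AP-1-bla cells were cultured overnight at 37 °C in low-serum Opti-MEM. Next, titrated compounds with EC50 EGF were incubated 5 hours. Finally, CCF4 was added for 2.5 hours and the 460/530 nm ratio recorded.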

Test [3] has as its target Cytochrome P450 1A2 (Homo sapiens) (UniProt P05177). Put plainly: p450-cyp1a2 (AID 410; calls by dose curve; note: potency is the fitted concentration of half-maximal effect;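 for activity change, negative = inhibition: -100% = full effect of reference inhibitor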). The settings on record: recombinant CYP1A2, luciferin-ME demethylation, luminescence; series mostly up to 11.4 µM. In short, it runs like this: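 Inhibition was calculated relative to 57 uM furafylline (full inhibition). The reaction used human CYP1A2 at 20nM with Luciferin-ME at its Km, 100uM, driven by an NADPH-regenerating system for 60 min at room temperature.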

A short description of test [4]: NFAT Signaling Pathway (AID 444).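 Note: carbachol stimulus at about its EC50 of 1 µM final; % is set by controls: 0 for no effect and ±100 for the full control effect.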 The settings on record: Jurkat NFAT-bla M1, carbachol, beta-lactamase ratio, 5 h; at 7.69 µM (top of the series) unless noted. In short, it runs like this:
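Read-out: CCF4 FRET ratio (460 nm/530 nm) after 1 h RT dye loading, used for %activity and AC50 from titration series. Cells: Jurkat NFAT-β-lactamase/M1 line, treated with compound plus 1 uM carbachol for 5 h, 37 °C.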

Test [5] is described as follows: Stat Signaling Pathway (AID 446).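 Note: ME-180 cervical cancer cells given 40 pM IL-6 alongside compound; SIE-controlled beta-lactamase reporter measured as 460/530 nm FRET emission ratio; % is set by controls: 0 for no effect and ±100 for the full control effect.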 Particulars: ME-180 (cervical carcinoma) SIE beta-lactamase reporter, IL-6 stimulated, 5 h; at 7.69 µM (top of the series) unless noted. In short, it runs like this:
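IL-6/STAT signaling read in ME-180 cells via an SIE beta-lactamase reporter. Stimulus was 40 pM IL-6 (its AC50) for 5 hrs, so both activation and inhibition register.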

Test [6] addresses Glucocorticoid receptor (Homo sapiens) (UniProt P04150). In words: GR-GFP Redistribution (AID 450;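 active = compounds whose dose series gives a full or clear partial fitted curve of increased nuclear translocation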; note: potency is the fitted concentration of half-maximal effect). The settings on record: U2OS GR-GFP nuclear translocation, laser cytometry, 2 h.
Test [7] shares this target. Put plainly: GR-EFC Redistribution (AID 451; calls by dose curve; note: potency is the fitted concentration of half-maximal effect). Particulars: CHO-K1 GR-EFC translocation, beta-gal luminescence, 2 h. The essentials:
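Translocation of GR-ED fusion to nuclear EA restores b-gal, read by luminescence after 1 h room-temperature detection. Engineered CHO-K1 biosensor cells, 1,000/well, exposed 2 h at 37 C to titrations up to 46 uM final.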

Test [8] concerns the target Mitogen-activated protein kinase 10 (Mus musculus) (UniProt Q61831). Put plainly: JNK3 AlphaScreen Assay (AID 530).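 Note: kinase came from lysate of stimulated human HepG2 cells; signal reports phosphorylation of biotinylated GST-cJun 1-79 at Ser73 with 10 µM ATP; % is set by controls: 0 for no effect and ±100 for the full control effect.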 The settings on record: JNK3 lysate, c-Jun phosphorylation; series mostly up to 11.4 µM. The essentials: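 Room-temperature AlphaScreen kinase assay; pre-activated HepG2 lysate as JNK3 source, biotin-GST-cJun(1-79) substrate, 10 uM ATP, compound 15 min preincubation.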
(In general: Alpha assays give light when donor and acceptor beads are brought close together.)

The target in test [9] is 3',5'-cyclic-AMP phosphodiesterase 4B (Homo sapiens) (UniProt Q07343). In words: qHTS Assay for Inhibitors of PDE-IV (AID 607; active = well fitted activation curve with a large enough effect in the main read-out, with a control signal flat, not every such curve was filed as active; note: % of control where 0% means no effect). The settings on record: HEK293 ACTOne CNG channel cells, membrane potential fluorescence; series mostly up to 22.9 µM. In short, it runs like this: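 Live HEK293 cells with a modified cyclic nucleotide-gated (CNG) channel report intracellular cAMP via membrane-potential dye fluorescence (ex 535/em 590 nm). Endogenous PDE-IV was targeted. Compounds were tested at up to 22.9 uM final; RO 20-1724 100 uM served as control.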
Chain of 3',5'-cyclic-AMP phosphodiesterase 4B (Homo sapiens) (Q07343 whole entry, looked up): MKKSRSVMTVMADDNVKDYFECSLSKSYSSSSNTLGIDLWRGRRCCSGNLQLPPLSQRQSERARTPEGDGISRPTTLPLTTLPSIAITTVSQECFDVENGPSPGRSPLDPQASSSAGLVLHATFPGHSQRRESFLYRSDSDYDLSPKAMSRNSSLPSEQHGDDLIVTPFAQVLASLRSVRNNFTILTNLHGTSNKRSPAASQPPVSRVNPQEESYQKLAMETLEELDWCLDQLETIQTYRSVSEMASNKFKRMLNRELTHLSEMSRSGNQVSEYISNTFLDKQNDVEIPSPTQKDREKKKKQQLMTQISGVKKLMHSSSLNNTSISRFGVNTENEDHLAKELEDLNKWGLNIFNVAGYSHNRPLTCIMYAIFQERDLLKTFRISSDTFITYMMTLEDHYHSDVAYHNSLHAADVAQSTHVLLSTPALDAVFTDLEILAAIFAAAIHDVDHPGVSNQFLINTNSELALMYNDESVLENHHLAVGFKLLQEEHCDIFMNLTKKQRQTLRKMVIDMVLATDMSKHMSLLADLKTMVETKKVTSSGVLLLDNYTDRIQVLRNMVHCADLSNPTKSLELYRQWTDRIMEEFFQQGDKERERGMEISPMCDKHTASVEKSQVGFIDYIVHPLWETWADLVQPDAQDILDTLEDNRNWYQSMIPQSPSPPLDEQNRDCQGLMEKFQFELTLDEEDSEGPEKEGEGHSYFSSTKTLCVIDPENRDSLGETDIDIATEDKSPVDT

Chain of Cytochrome P450 1A2 (Homo sapiens) (P05177 whole entry, looked up): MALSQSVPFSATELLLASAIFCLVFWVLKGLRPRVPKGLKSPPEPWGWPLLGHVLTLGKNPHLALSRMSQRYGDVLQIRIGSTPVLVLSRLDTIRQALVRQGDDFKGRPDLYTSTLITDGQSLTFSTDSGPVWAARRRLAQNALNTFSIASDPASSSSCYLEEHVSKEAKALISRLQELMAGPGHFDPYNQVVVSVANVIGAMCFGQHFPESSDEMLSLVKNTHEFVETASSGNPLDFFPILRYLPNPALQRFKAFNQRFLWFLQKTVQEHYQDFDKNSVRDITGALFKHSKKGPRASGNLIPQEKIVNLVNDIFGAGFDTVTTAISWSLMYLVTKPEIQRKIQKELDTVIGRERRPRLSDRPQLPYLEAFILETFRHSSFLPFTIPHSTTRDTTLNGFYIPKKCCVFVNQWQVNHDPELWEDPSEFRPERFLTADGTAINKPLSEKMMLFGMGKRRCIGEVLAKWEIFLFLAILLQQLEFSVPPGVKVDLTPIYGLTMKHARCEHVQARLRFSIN
Chain of Glucocorticoid receptor (Homo sapiens) (P04150 whole entry, looked up): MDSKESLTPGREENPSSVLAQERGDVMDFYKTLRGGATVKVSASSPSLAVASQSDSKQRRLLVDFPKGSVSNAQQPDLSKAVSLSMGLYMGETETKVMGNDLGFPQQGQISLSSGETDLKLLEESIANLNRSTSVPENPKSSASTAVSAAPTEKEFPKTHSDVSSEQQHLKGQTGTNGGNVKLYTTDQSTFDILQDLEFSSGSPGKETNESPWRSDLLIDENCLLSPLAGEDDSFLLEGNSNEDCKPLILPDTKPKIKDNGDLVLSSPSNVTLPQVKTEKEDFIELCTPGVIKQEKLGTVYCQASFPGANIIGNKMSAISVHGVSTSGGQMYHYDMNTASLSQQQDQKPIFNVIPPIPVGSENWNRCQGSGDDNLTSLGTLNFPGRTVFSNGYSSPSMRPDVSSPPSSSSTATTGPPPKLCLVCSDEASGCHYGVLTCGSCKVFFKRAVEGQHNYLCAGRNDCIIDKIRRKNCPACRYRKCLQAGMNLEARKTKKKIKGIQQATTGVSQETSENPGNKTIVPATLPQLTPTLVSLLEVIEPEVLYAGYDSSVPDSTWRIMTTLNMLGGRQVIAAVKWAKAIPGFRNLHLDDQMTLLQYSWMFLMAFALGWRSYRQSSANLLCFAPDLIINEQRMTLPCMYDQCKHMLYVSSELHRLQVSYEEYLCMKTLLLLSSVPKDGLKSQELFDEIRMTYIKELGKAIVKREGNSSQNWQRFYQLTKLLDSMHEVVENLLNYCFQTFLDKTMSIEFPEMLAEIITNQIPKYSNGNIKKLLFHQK
Chain of Lysosomal acid glucosylceramidase (Homo sapiens) (P04062 whole entry, looked up): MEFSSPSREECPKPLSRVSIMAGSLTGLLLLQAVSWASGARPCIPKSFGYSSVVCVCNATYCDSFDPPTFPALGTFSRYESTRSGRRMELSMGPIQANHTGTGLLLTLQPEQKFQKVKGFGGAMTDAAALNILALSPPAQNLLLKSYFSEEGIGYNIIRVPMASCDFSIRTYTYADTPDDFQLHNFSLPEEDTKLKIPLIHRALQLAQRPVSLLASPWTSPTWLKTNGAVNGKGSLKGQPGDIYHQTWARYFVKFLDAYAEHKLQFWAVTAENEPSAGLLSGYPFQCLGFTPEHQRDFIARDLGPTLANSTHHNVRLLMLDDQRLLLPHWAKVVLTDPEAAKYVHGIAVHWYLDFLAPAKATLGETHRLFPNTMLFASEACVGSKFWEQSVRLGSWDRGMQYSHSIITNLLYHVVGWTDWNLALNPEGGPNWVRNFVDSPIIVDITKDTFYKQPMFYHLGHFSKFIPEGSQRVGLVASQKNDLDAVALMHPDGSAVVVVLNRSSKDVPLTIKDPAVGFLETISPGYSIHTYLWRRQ

In the case of `NCC(=O)Nc1ccc(Cl)cc1C(=O)c1ccc[nH]1`, the Potency is above 11.4 µM in test [1], 3.16 µM (active) in test [3], above 46 µM in test [6] and above 9.22 µM in test [7]. For the same molecule, the activity change, negative = inhibition in test [2] was -2.05%; in test [4], -24.8%. Further, the activity, negative = inhibition in test [5] is -3.02%. The Potency result in test [8] and in test [9] was “inactive” in each case.

Turning to `COc1ccc(CSC2=C(C#N)C(=O)NC3(CCCCC3)S2)cc1`, the Potency in test [1] was above 11.4 µM; in [6] it was above 46 µM; in test [7], above 9.22 µM. For the same molecule, the activity change, negative = inhibition is 4.52% in [2], -5.8% [at 2.29 µM] in test [3] and 7.32% in [4]. The activity, negative = inhibition in [5] was 1.46%. Besides, the Potency entry in test [8] and in test [9] was “inactive” in each case.

As to `CN(C)S(=O)(=O)c1nc(Cl)c2[nH]cnc2n1`, the results for the Potency in test [1], in [6] and in test [7] were above 11.4 µM, above 46 µM and above 9.22 µM, respectively. The activity change, negative = inhibition in [2] was 1.09%; in test [4], 17.4%. In addition, the Potency entry in test [3], in test [8] and in test [9] was “inactive” throughout. Further, the activity, negative = inhibition in test [5] is -1.44%.

As to `C[C@H]1[C@H](C)OC(=O)C[C@H](O)C[C@H](O)C[C@H](O)CC[C@H](O)[C@H](O)CC(=O)C[C@H](O)[C@H](C(=O)O)[C@H](O)C[C@H](O[C@@H]2O[C@@H](C)[C@H](O)[C@@H](N)[C@@H]2O)C=CC=CC=CC=CCCC=CC=C[C@@](C)(O)[C@H]1O`, the Potency in test [1] was above 11.4 µM; in test [6], above 46 µM; in test [7], above 9.22 µM. The results for the activity change, negative = inhibition in test [2] and in test [4] were 4.16% and 2.48%, respectively. The Potency result in test [3], in test [8] and in test [9] was “inactive” each time. Further, in [5], the activity, negative = inhibition is -6.26%.

As for `CCOc1ccccc1Nc1ccc(N)cc1S(=O)(=O)O`, the Potency in [1] was above 11.4 µM; in test [6] it was above 46 µM; in [7] it was above 9.22 µM. In addition, the activity change, negative = inhibition in test [2] is 6.02%; in test [3] it was -12.6% [at 2.29 µM]; in test [4], -5.87%. Further, the activity, negative = inhibition in test [5] was -1.52%. For the same molecule, the Potency entry in test [8] and in test [9] was “inactive” throughout.

As for `O=C(O)c1cc(N=Cc2ccccc2O)cc(C(=O)O)c1`, the Potency in test [1] is above 11.4 µM; in test [6] it was above 46 µM; in [7] it was above 9.22 µM. The activity change, negative = inhibition was -3.29% in [2] and 17.2% in test [4]. Also, the Potency result in [3], in [8] and in test [9] was “inactive” in each case. In test [5], the activity, negative = inhibition was -4.46%.

Turning to `O=C(O)[C@@H]1[C@@H]2C[C@H]([C@@H](Br)[C@H]2N2C(=O)CCC2=O)[C@@H]1C(=O)O`, the Potency was above 11.4 µM in test [1], above 46 µM in test [6] and above 9.22 µM in test [7]. The activity change, negative = inhibition in test [2] is -1.32%; in test [3], -15.8% [at 2.29 µM]; in [4], 10.6%. The activity, negative = inhibition in test [5] was 11.9%. The Potency result in test [8] and in test [9] was “inactive” each time.

On to `CCN(CCO)C[C@H]1CCC[C@H]2CCCC[C@@H]21`, for which the Potency was above 11.4 µM in test [1], 5.01 µM (active) in test [3], above 46 µM in test [6] and above 9.22 µM in [7]. The activity change, negative = inhibition in test [2] was 16.9%; in test [4], 0.328%. For the same molecule, in [5], the activity, negative = inhibition is 4.97%. Further, the Potency entry in test [8] and in test [9] was “inactive” in each case.

For `Nc1[nH]c(=O)nc2c1ncn2[C@H]1O[C@@H](CO)[C@@H](O)[C@@H]1O`, the Potency was above 11.4 µM in test [1], above 46 µM in test [6] and above 9.22 µM in test [7]. The activity change, negative = inhibition was -9.66% in test [2] and 15.7% in test [4]. Further, the Potency result in [3], in test [8] and in test [9] was “inactive” each time. For the same molecule, in test [5], the activity, negative = inhibition is 17.5%.

In the case of `CC(C)(C)c1ccc(OC(=O)Nc2ccc(O)c(C(=O)O)c2)cc1`, the Potency in test [1] was above 11.4 µM; in test [6], above 46 µM; in [7] it was above 9.22 µM. In addition, the activity change, negative = inhibition is -0.0209% in [2], 6.5% [at 2.29 µM] in test [3] and 6.49% in [4]. For the same molecule, the activity, negative = inhibition in [5] is 0.0223%. For the same molecule, the Potency result in test [8] and in test [9] was “inactive” each time.

As to `OCCn1cnc2c(SCc3ccccc3)ncnc21`, the Potency was above 11.4 µM in [1], 3.16 µM (active) in test [3], above 46 µM in test [6] and above 9.22 µM in test [7]. Also, the results for the activity change, negative = inhibition in [2] and in [4] were -4.68% and 1.04%, respectively. The activity, negative = inhibition in test [5] is -1.73%. The Potency entry in test [8] and in [9] was “inactive” each time.

As to `Cc1[nH]c2ccccc2c1-c1cc(-c2cc(-c3c(C)[nH]c4ccccc34)nc(N)n2)nc(N)n1`, the Potency is above 11.4 µM in [1], 0.398 µM (active) in test [3], above 46 µM in [6] and above 9.22 µM in [7]. Moreover, the activity change, negative = inhibition was -6.63% in test [2] and 1.59% in test [4]. Also, the activity, negative = inhibition in test [5] is -4.41%. Further, the Potency entry in [8] and in test [9] was “inactive” in each case.

With `COc1cc2ccc([C@H](C)NCC#N)cc2cc1OC`, the Potency in test [1] was above 11.4 µM; in test [3], 0.501 µM (active); in test [6], above 46 µM; in [7] it was above 9.22 µM. Moreover, the results for the activity change, negative = inhibition in [2] and in test [4] were -11.4% and 9.37%, respectively. Besides, the activity, negative = inhibition in test [5] was -0.292%. In addition, the Potency entry in test [8] and in [9] was “inactive” throughout.

In the case of `C[N+]1([C@H](CO)Cc2c[nH]c3ccccc23)Cc2ccccc2C1`, the Potency in test [1] is above 11.4 µM; in [6], above 46 µM; in test [7] it was above 9.22 µM. Besides, the results for the activity change, negative = inhibition in test [2] and in test [4] were -7.62% and -15.6%, respectively. Besides, the Potency entry in [3], in [8] and in test [9] was “inactive” each time. Also, in test [5], the activity, negative = inhibition was 13.4%.
